Screening data deposited in PubChem BioAssay by The Scripps Research Institute Molecular Screening Center.
Hits are enriched below; roughly 3.5% of the tested compounds scored in any of these assays.
MITF primary: inhibitors of human MITF. AID 1259374. AlphaScreen MITF homodimerization, bead proximity signal. inhibition, % at 2.6 µM. actives 0.91% (n = 650,000); in the data active = inhibition above about 50%;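 note: 0% = vehicle wells with protein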
Target sequence (O75030 whole entry, looked up): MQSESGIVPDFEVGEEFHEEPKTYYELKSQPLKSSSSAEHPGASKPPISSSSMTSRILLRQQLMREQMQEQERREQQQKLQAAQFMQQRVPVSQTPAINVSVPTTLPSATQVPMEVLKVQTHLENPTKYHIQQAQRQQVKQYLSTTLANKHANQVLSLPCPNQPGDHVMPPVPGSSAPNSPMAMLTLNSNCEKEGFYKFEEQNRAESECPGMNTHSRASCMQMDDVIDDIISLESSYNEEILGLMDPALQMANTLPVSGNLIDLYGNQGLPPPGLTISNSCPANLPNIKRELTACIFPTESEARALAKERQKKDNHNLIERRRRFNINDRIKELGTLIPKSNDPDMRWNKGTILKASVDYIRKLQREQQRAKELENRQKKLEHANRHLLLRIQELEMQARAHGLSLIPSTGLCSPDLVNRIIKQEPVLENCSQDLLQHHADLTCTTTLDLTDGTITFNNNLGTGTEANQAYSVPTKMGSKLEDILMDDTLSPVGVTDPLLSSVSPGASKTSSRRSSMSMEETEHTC
FBW7 act: activators of human E3 ligase FBW7; Q969H0; actives 0.13% (n = 650,000); AlphaScreen FBW7–phospho-cyclin E peptide binding, activator screen; normalized activity (activation), % at 26.1 µM; in the data active = normalized activity above about 1.9%;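 note: purified mutant Fbw7 with reduced substrate affinity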
GPR151 activ: human GPR151 activation. PathHunter beta-arrestin GPR151 cells, luminescence. activation, % at 11.2 µM. Q8TDV0. AID 1508602. actives 1% (n = 650,000); in the data active = activation above about 4.9%;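 note: 0% = median of compound wells and 100% = cells with positive control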
TEAD-YAP block: TEAD-YAP interaction inhibition. actives 1.4% (n = 640,000). HEK-TIYL cells, TEAD-Gal4/YAP UAS-luciferase luminescence. inhibition, % at 9.12 µM; in the data active = inhibition above about 32%;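 note: 0% = median of test compound wells and 100% = reference inhibitor wells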
Active calls of the source: *.

SMILES	MITF primary	FBW7 act	GPR151 activ	TEAD-YAP block
COC(=O)c1c(NC(=O)COc2ccc(Cl)cc2Cl)sc2c1C(C(=O)OC)CC2 (stereo unspecified)	-5	0	1	11
Cc1cccc(NC(=O)C2CCCN(S(=O)(=O)c3ccc4c(c3)oc(=O)n4C)C2)n1 (stereo unspecified)	-12	0	0	34*
COc1ccc(/C=C2\SC(=S)N(CCC(=O)OCCN3CCOCC3)C2=O)cc1	12	0	0	54*
OCCNc1nc(N2CCOCC2)nc2c1ncn2-c1ccsc1	3	0	0	69*
COc1ccccc1-n1c(SCC(=O)NCc2cccs2)nnc1-c1cccnc1	-1	3.3*	-1	4
CCOC(=O)c1ccc(-n2ccnc2)c([N+](=O)[O-])c1	11	0	2	3
O=C(O)c1c(CNCc2ccccn2)c2ccccc2n1Cc1ccc(Cl)cc1	15	-2	0	16
O=C(O)CCCC(=O)N1CCC2(CC1)NCCc1c2[nH]c2ccccc12	-25	0	-1	1
Cn1cccc1C(CNC(=O)Cc1ccc(Cl)cc1)N1CCCCCC1 (stereo unspecified)	9	0	0	-6
Cc1ccc(NC(=O)CCC(=O)NCc2ccccc2)cc1C	1	0	-1	10
O=C(NCc1cccnc1)c1cccc(Nc2ccc(-n3ccnc3)cc2)c1	7	0	0	-17
O=C(Nc1ccc2c(c1)CN(C(=O)C#Cc1ccccc1)CC2)C1CCCO1 (stereo unspecified)	5	0	0	61*
CC1=Nc2cc(C(=O)NCCN(C)C)ccc2Sc2ccc(Br)cc21	10	0	-1	60*
FC(F)(F)c1cccc(CNc2nc(Nc3ncccn3)nc3c2ncn3-c2ccsc2)c1	13	0	0	-5
COc1ccc(/C(C)=N/NC(=S)NCCc2ccccc2)c(O)c1	87*	0	-1	2
N#C/C(=C1/Nc2ccccc2S1)c1ccnc(OCc2ccc(CN3CCOCC3)cc2)n1	18	0	3	86*
Cc1ccc2c(c1)c(=O)c1ccccc1n2CCCC(=O)N1CCN(c2ccc(Cl)cc2)CC1	-5	0	0	-1
Cc1cnc(Nc2cccc(N(C)C)c2)nc1Nc1ccc(N2CCOCC2)cc1	19	0	2	66*
CCN(CC)C(=O)C1CCCN(c2nc(N)c3ncn(-c4ccccc4)c3n2)C1 (stereo unspecified)	-13	0	-2	46*
O=C(NC(c1ccccc1)c1ccco1)C1CCN(C(=O)C2COc3ccccc3O2)CC1 (stereo unspecified)	-6	0	1	-9
Cc1ccc(S(=O)(=O)Nc2ccccc2C(=O)Nc2nc3c(Cl)cccc3s2)cc1	-9	0	0	33*
COc1ccc(C(=O)Nc2noc3ccccc23)c(OC)c1	-4	0	-10	88*
COc1cc(-c2nc3cnccn3c2NC2CCCCC2)cc(OC)c1OC	14	0	0	38*
OCC1CCCN1c1nc(NCc2ccccc2)c2ncn(-c3ccsc3)c2n1 (stereo unspecified)	-1	0	1	0
COc1ccc2cc3c(N)nn(C(=O)c4ccncc4)c3nc2c1	-21	0	1	22
SMILES	MITF primary	FBW7 act	GPR151 activ	TEAD-YAP block
Cc1cc(C)c2sc(NC(=O)c3ccccc3C)nc2n1	-17	0	-1	61*
CC[n+]1c(-c2ccc(C)cc2)csc1Nc1ccc(NC(C)=O)cc1	12	0	1	62*
CC(=O)N(/C=C1\Sc2ccccc2C1=O)c1ccc(C(=O)O)cc1	13	0	-4	-5
COc1ccc(C2(O)CSC3=C(C#N)C(c4cccc(Cl)c4)CC(=O)N32)cc1OC (stereo unspecified)	-6	0	-1	-7
CC(=O)Oc1cc(C)c(C)cc1C(O)(C(F)(F)F)C(F)(F)F	-2	0	-1	-3
O=C1CC(Cc2ccc(Br)cc2)C(=O)N1c1ccc([N+](=O)[O-])cc1 (stereo unspecified)	12	0	-2	-2
CCOCCCNC(=O)c1c[nH]c2ccc(S(=O)(=O)N(C)c3ccc(Br)cc3)cc2c1=O	0	0	1	1
CCCCOc1ccc(C(=O)NC(=S)NCc2cccnc2)cc1	16	0	0	5
COC(=O)C1=C(C)NC(C)=C(C(=O)OC)C1c1ccc(F)cc1	16	0	0	10
FC(F)(F)c1ncn(-c2ccc(Nc3nccc(-c4cncc(N5CCOCC5)c4)n3)cc2)n1	-8	0	0	-9
CCN1C=CC(=C2C(=O)c3ccccc3C2=O)C=C1	-18	0	-6	95*
Fc1ccc(CNc2nccn3c(-c4cccs4)cnc23)cc1	10	0	-1	-9
Cc1c(NC(=O)Nc2cccc(Cl)c2)cccc1[N+](=O)[O-]	27	0	1	-11
O=C(NCc1cccc(C(F)(F)F)c1)c1cncc(Nc2cccnc2)c1	14	0	-2	4
COc1ccc(OC)c(NC(=O)CN2CCC(O)(c3cccnc3)CC2)c1	2	0	0	-5
Cc1ccc(-c2cccc3c2OC(CNC(=O)c2ccc4c(c2)OCCO4)C3)nc1 (stereo unspecified)	-14	0	1	-24
CCOc1cc(/C=N/NC(=O)c2cc(O)c(O)c(O)c2)ccc1O	82*	0	1	-4
COc1cccc(NC(=O)CSc2nc3cc4c(cc3cc2C#N)OCCO4)c1	-3	0	0	45*
CC1=C(C#N)C(=O)NC(=O)/C1=C\c1ccc(-c2ccc(S(=O)(=O)O)cc2)o1	59*	-1	0	-1
Cc1cccc(Nc2nc(NCc3ccco3)c3ccccc3n2)c1	-1	0	0	60*
Cc1cc(OCCN2CCCC2)ccc1[N+](=O)[O-]	24	0	1	-5
O=C(Nc1cc(F)ccc1F)c1cnn(-c2ccccc2)c1C1CCNCC1	-7	0	0	15
COc1ccc(-c2nccc(Nc3cc(OC)c(OC)c(OC)c3)n2)cn1	5	0	0	60*
NS(=O)(=O)c1ccc2c(c1)C1C=CCC1C(C(=O)O)N2 (stereo unspecified)	72*	0	-1	5
CCOc1cc(/C=N/NC(=O)c2cccnc2)cc(Br)c1O	5	0	-1	3
SMILES	MITF primary	FBW7 act	GPR151 activ	TEAD-YAP block
O=C1NC2(CCN(S(=O)(=O)c3cccs3)CC2)Oc2ccccc21	12	2.0*	-1	16
OCCC1CN(Cc2cc(F)cc(F)c2)CCN1Cc1ccccc1F (stereo unspecified)	15	0	0	3
OCCCNc1cc(-c2cccc(C(F)(F)F)c2)nc(-c2ccccn2)n1	18	0	2	33*
COc1cc(-c2cnn3ccc(Nc4cc(OC)c(OC)c(OC)c4)nc23)ccc1O	7	0	2	71*
O=C(CCl)N(C1CC1)C1CCS(=O)(=O)C1 (stereo unspecified)	-10	0	1	54*
COc1cccc(NC(=O)CSc2nc(NC3CCCCC3)c3ccccc3n2)c1	14	0	1	44*
Cc1oc(-c2ccccc2Cl)nc1CSCC(=O)N1CCCC1	8	0	0	58*
CN(C)C(=O)CSc1nnc(-c2ccc3nc[nH]c3c2)o1	-4	0	0	14
CC(=O)Nc1ccc2c(COC(=O)CCC(=O)c3ccc(C(C)(C)C)cc3)cc(=O)oc2c1	3	0	0	3
COc1cccc(C2C(C(=O)OC3CCCC3)=C(C)NC3=C2C(=O)CC(c2ccccc2)C3)c1OC (stereo unspecified)	-19	0	-1	4
OCCCNc1ccc2ncc(-c3ccc(Oc4ccccc4)cc3)n2n1	10	0	1	50*
